Results on 27 molecules are retold here after the supplement of paper PMC11172423.

A number with no mark means an inactive call.

Test [1] deals with Falciformispora senegalensis CBS197.79. Nature of the test: growth relative to untreated control; higher = less inhibition, active = 20 or less. Put shortly:
(§1)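 In 96-well plates, suspended hyphal fragments of M. mycetomatis MM55 or F. senegalensis CBS197.79 were exposed to compound at 100 or 25 µM for 7 days at 37 °C. The suspension medium was colourless RPMI 1640 with L-glutamine and MOPS, adjusted to 68–72% transmission at 660 nm. Viability was measured with MTS (2 h, 490 nm) or resazurin (600 nm). Growth means metabolic activity compared with the untreated growth control after blank correction of both with medium plus dye.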

Test [2] concerns Madurella mycetomatis MM55. The description is as above. Put shortly: as §1

With `COc1ccc2nc3cc(Cl)ccc3c(Nc3cc(CN4CCCC4)c(O)c(CN4CCCC4)c3)c2n1`, the growth in test [1] (25 µM) was 107%; in test [1] (100 µM), 15% (active).

As to `CC(C)Oc1ccc(-c2nc(-c3cccc4c3CC[C@@H]4NCCO)no2)cc1C#N`, the growth was 9.29% (active) in test [1] (25 µM) and 6.46% (active) in test [1] (100 µM).

Consider `O=C(Nc1ncccc1O)c1ccc(S(=O)(=O)NCCc2cccs2)cc1`, for which the growth in test [1] (25 µM) and in test [1] (100 µM) was 88.7% throughout.

Take `Cc1ccc(-c2noc(-c3ccccc3)n2)cc1`: the growth in test [1] (25 µM) is 90.2%; in test [1] (100 µM), 86.5%.

For the molecule `CCCCCCO[C@@H](C)c1cccc(-c2csc(NC(=O)c3cc(Cl)c(/C=C(\C)C(=O)O)c(Cl)c3)n2)c1OC`, the results for the growth in test [1] (25 µM) and in test [1] (100 µM) were 80% and 105%, respectively.

`COc1cc(N2CCN(C)CC2)ccc1Nc1nccc(-c2cn(C)c3cnccc23)n1`: the growth in test [1] (25 µM) is 69.1%; in test [1] (100 µM) it was 75.1%.

For the molecule `CCOc1cc([C@@H](CS(C)(=O)=O)N2C(=O)c3cccc(NC(C)=O)c3C2=O)ccc1OC`, the growth in test [1] (25 µM) is 99.4%; in test [1] (100 µM), 99.6%.

For the molecule `CN(C)CCn1cnc2sc3c(c2c1=O)CCC(NCc1cccc(Cl)c1)C3` (configuration not stated), the growth is 94.3% in test [1] (25 µM) and 21% in test [1] (100 µM).

Take `Cc1cc(Nc2cn3cc(-c4cnn(C(F)F)c4)ccc3n2)nc(C)n1`: the growth in test [1] (25 µM) was 94.1%; in test [1] (100 µM) it was 83.8%.

For the molecule `CC(=O)Nc1ccc(NC(=O)c2cc(-c3ccc(C)cc3O)n[nH]2)cc1`, the growth was 81.7% in test [1] (25 µM), 82.2% in test [1] (100 µM), 85.3% in test [2] (25 µM) and 82.5% in test [2] (100 µM).

As to `CN(C)CCCN1C(=O)c2[nH]nc(-c3ccc(Cl)cc3O)c2C1c1ccc(Cl)cc1` (configuration not stated), the growth in test [1] (25 µM) is 83.3%; in test [1] (100 µM), 25.4%; in test [2] (25 µM) it was 68%; in test [2] (100 µM) it was 6.84% (active).

Consider `O=C(OI(OC(=O)C(F)(F)F)c1ccccc1)C(F)(F)F`, for which the growth in test [1] (25 µM) was 97.9%; in test [1] (100 µM), 93%.

As for `N=C(N)Nc1ccc(C(=O)Oc2ccc3cc(C(=N)N)ccc3c2)cc1`, the values for the growth in test [1] (25 µM) and in test [1] (100 µM) were 107% and 66.5%, respectively.

Take `CC(C)C(=O)OCC(=O)[C@@]12OC(C3CCCCC3)O[C@@H]1C[C@H]1[C@@H]3CCC4=CC(=O)C=C[C@]4(C)[C@H]3[C@@H](O)C[C@@]12C` (some centres not stated): the growth in test [1] (25 µM) was 109%; in test [1] (100 µM), 105%; in test [2] (25 µM), 75.3%; in test [2] (100 µM), 90.7%.

With `Nc1nonc1-c1nc2c(-c3cccc(Cl)c3)nccc2n1CCCNC(=O)Cc1ccc(Cl)cc1`, the growth in test [1] (25 µM) was 90%; in test [1] (100 µM), 110%; in test [2] (25 µM), 80.5%; in test [2] (100 µM) it was 121%.

Consider `Cc1ccc(C)c2sc(N(CCCn3ccnc3)C(=O)c3ccco3)nc12`, for which the growth was 38.5% in test [1] (25 µM) and 30% in test [1] (100 µM).

Regarding `CN(C)CCN1CCCN(c2ccnc3ccsc23)CC1`, the growth in test [1] (25 µM) is 90.2%; in test [1] (100 µM) it was 99.7%.

Take `CC(C)(C)NC(=O)N[C@H](C(=O)N1C[C@H]2[C@@H]([C@H]1C(=O)NC(CC1CCC1)C(=O)C(N)=O)C2(C)C)C(C)(C)C` (some centres not stated): the growth was 103% in test [1] (25 µM), 101% in test [1] (100 µM), 103% in test [2] (25 µM) and 81.9% in test [2] (100 µM).

Regarding `O=C(Nc1ccc([N+](=O)[O-])cc1Cl)c1cc(Cl)ccc1O`, the growth is 0% (active) in test [1] (25 µM), 0% (active) in test [1] (100 µM), 4.63% (active) in test [2] (25 µM) and 4.72% (active) in test [2] (100 µM).

As to `CN1[C@H]2CC[C@H]1CC(OC(c1ccccc1)c1ccccc1)C2` (some centres not stated), the growth in test [1] (25 µM) and in test [1] (100 µM) was 103% in each case.

For the molecule `CCCNc1nc(NC2CCCCC2)c2ccsc2n1`, the growth in test [1] (25 µM) is 85.5%; in test [1] (100 µM), 88.3%; in test [2] (25 µM), 14.7% (active); in test [2] (100 µM) it was 48.2%.

With `O=C(Nc1ncccc1O)c1ccc(Cn2cccn2)cc1`, the results for the growth in test [1] (25 µM) and in test [1] (100 µM) were 87.3% and 86.4%, respectively.

In the case of `Cc1ccc(-c2cc(C(F)(F)F)nn2-c2ccc(S(N)(=O)=O)cc2)cc1`, the figures for the growth in test [1] (25 µM) and in test [1] (100 µM) were 102% and 9.81% (active), respectively.

For the molecule `Cc1cnc2nc(NC3COc4ccc(F)cc43)nc(NC3CCC4(CCCC4)CC3)c2c1` (configuration not stated), the growth in test [1] (25 µM) is 85.8%; in test [1] (100 µM), 95%.

Regarding `N#CC[C@H](C1CCCC1)n1cc(-c2ncnc3[nH]ccc23)cn1`, the growth was 110% in test [1] (25 µM), 103% in test [1] (100 µM), 76.6% in test [2] (25 µM) and 92.4% in test [2] (100 µM).

For `O[C@@H](CNC[C@H](O)[C@H]1CCc2cc(F)ccc2O1)[C@@H]1CCc2cc(F)ccc2O1`, the growth in test [1] (25 µM) is 5.42% (active); in test [1] (100 µM), 12.3% (active).

Take `COC(=O)C1=C(C)NC(C)=C(C(=O)OC)C1c1ccccc1[N+](=O)[O-]`: the growth in test [1] (25 µM) is 98.9%; in test [1] (100 µM), 41.1%; in test [2] (25 µM), 89.7%; in test [2] (100 µM) it was 4.04% (active).
